# Mcl1 Bid PPI = disrupts binding of human Mcl-1 to Bid peptide; TR-FRET Mcl-1/Bid-Dy647 peptide binding, 1536-well; inhibition, % at 21.7 µM; Q07820; hit rate 0.97% among 220,000; AID 1021;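 active = compounds that cut the binding signal by more than half at the single screening dose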;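 note: His-tagged Mcl-1 with europium anti-His antibody binding Bid BH3 peptide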
# Target sequence (Q07820 whole entry, looked up): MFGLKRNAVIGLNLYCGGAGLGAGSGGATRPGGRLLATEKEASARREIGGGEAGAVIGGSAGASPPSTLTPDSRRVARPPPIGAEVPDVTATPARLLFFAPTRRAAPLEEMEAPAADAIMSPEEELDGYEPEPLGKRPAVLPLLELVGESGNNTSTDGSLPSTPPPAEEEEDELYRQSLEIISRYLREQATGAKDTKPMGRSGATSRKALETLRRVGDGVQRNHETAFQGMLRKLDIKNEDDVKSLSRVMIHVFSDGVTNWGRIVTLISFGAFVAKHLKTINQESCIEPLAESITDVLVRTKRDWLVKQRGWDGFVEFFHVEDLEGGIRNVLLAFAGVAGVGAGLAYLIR
# MCL1 BIM primary = disrupts human MCL1 binding to BIM-BH3 peptide; inhibition, % at 10.9 µM; GST-MCL1 / FITC-Bim-BH3 fluorescence polarization; hit rate 0.68% among 320,000;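 active = inhibition above the mean inhibition of all tested compounds plus 3 SD, set per campaign, cut at about 40% in these data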;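 note: higher means more loss of mP so more displacement of Bim peptide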
# zVAD death inh = blocks zVAD induced death of L929 cells; L929 zVAD necroptosis rescue, ATP luminescence, 24 h; with zVAD 60 µM; viability rescue, % at 10 µM; hit rate 0.38% among 220,000; AID 1377;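 active = activation, scaled between plate controls, above about 75%, limit read from the data; inactive = activation under that limit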
# Mcl1-Noxa inh = Mcl-1/Noxa interaction inhibition | hit rate 1.5% among 220,000 | Q07820 | AID 1022 | inhibition, % at 21.7 µM | TR-FRET Mcl-1/Noxa peptide binding, 2 h;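 active = compounds that cut the protein-peptide binding signal by more than 50% relative to plate controls in a single-dose test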;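 note: His-tagged Mcl-1 with rhodamine Noxa BH3 peptide and terbium anti-His antibody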
# TNF necrop inh = inhibitors of TNF-alpha induced necroptosis in Jurkat FADD-/- cells; hit rate 0.068% among 220,000; Jurkat FADD-/- TNF necroptosis rescue, ATP luminescence, 24 h; 0 = TNF only, 100 = no-TNF cells; activation (protection from cell death), % at 10 µM;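 active = activation, meaning protection from cell death, of at least 50% relative to plate controls; inactive = activation below 50%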;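 note: necroptosis triggered by 40 ng/mL TNF-alpha added together with compound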
# Mcl-1 Bim block = inhibitors of Bim-Mcl-1 interaction, human; Q07820; Bead-based flow cytometry, Bim peptide-Mcl-1 binding; inhibition, % at 10 µM; hit rate 0.1% among 190,000; in the data active = inhibition above about 40%
# A number is an active result; . = inactive; / = no result shown. Only some compounds are listed: those with a hit (about 2.4% of all), similar ones and a draw of the others.
SMILES,Mcl1 Bid PPI,MCL1 BIM primary,zVAD death inh,Mcl1-Noxa inh,TNF necrop inh,Mcl-1 Bim block
O=C1/C(=C/c2ccco2)SC(=S)N1c1cccnc1,.,/,.,94.1,.,/
Cc1cc(C(=O)COc2ccccc2C(N)=O)c(C)n1C,.,.,.,.,.,.
COc1cc(OC)cc(C(=O)N2CCN(Cc3ccccc3C(F)(F)F)CC2)c1,67,.,.,.,.,.
C=C(C)C(=O)Nc1cccc(C2=NOC3(C2)C[C@@H](C(N)=O)N(C(=O)CCCCC)C3)c1 (stereo not given in full),.,.,.,69,.,/
Cc1c(NS(=O)(=O)c2ccc(NC(=O)CCC(=O)O)cc2)c(=O)n(-c2ccccc2)n1C,/,.,/,/,/,/
Cc1sc(NC(=O)CSc2nnc(-c3ccc(F)cc3)o2)c(C#N)c1C,59,.,.,.,.,.
COc1cc(/C=N/NC(=O)c2cc(-c3ccco3)nc3ccccc23)cc(OC)c1O,.,.,.,82,.,/
CCCCN(C(=O)CSc1nnc(-c2ccc(OC)cc2)n1C(C)C)c1c(N)n(Cc2ccccc2)c(=O)[nH]c1=O,.,.,.,62,.,.
COc1ccc2c(N)c(C(=O)NN)[nH]c2c1,.,.,.,64,.,/
COc1ccc(C2CC(=O)C3=C(C2)Nc2ccccc2NC3c2coc3ccccc3c2=O)cc1OC (stereo not given),.,.,.,.,.,42
COc1nsnc1NS(=O)(=O)c1ccc(NC(=S)NC(=O)c2cccnc2)cc1,.,.,.,.,.,.
Cc1ccc(S(=O)(=O)N2CCC(C(=O)Nc3nnc(-c4ccco4)s3)CC2)cc1,.,.,.,.,.,.
CCOC(=O)Cc1csc(NC(=O)c2ccc(Br)o2)n1,.,.,.,.,.,.
COc1ccc(/C=N/Nc2ccc([N+](=O)[O-])cc2)cc1Cn1cc([N+](=O)[O-])cn1,58,.,.,72,.,.
CN1CCN(C(=S)c2cn(Cc3ccc(Br)cc3)c3ccccc23)CC1,.,.,.,.,.,.
O=C(O)c1ccccc1NC(=S)NC(=O)c1sc2ccccc2c1Cl,.,.,.,57.8,.,.
CCCSc1nnc(NC(=O)CSc2sc3c(O)cc(=O)[nH]c3c2C#N)s1,/,.,/,/,/,/
COc1ccc(Br)cc1/C=C(\C(=O)O)c1ccc(S(=O)(=O)N2CCCCC2)s1,/,.,/,/,/,/
Cc1cccc(NC(=O)CCN2C(=O)c3ccccc3S2(=O)=O)c1C,/,.,/,/,/,/
CC(OC(=O)c1ccc2c(c1)C(=O)N(Cc1ccncc1)C2=O)C(=O)Nc1cccc(Cl)c1Cl (stereo not given),64.2,.,.,.,.,.
CC(C)Cn1c(N)c(C(=O)COC(=O)c2cc(-c3ccco3)nc3ccccc23)c(=O)n(C)c1=O,.,.,.,97.0,.,.
COc1cc(C#Cc2ccc3cc(C(C)(C)O)oc(=O)c3c2)cc(OC)c1,/,.,/,/,/,/
COc1cccc(/C=N/Nc2ccc([N+](=O)[O-])cc2)c1O,/,.,/,/,/,/
CCC(CC)C(=O)Nc1cccc(-c2ccc3nncn3n2)c1,/,.,/,/,/,/
CCCC1c2ccc(C)n2CCN1C(=O)Nc1ccccc1Cl (stereo not given),.,45,.,.,.,.
SMILES,Mcl1 Bid PPI,MCL1 BIM primary,zVAD death inh,Mcl1-Noxa inh,TNF necrop inh,Mcl-1 Bim block
O=C(N=c1ccn(-c2nc3ccccc3nc2NS(=O)(=O)c2ccc(Cl)cc2)cc1)c1cccs1,.,44.1,.,.,.,/
CC(NC(=O)c1ccccc1F)C1CC1 (stereo not given),/,.,/,/,/,/
CCOC(=O)c1ccc(NC(=O)CC2S/C(=N/N=C/c3c[nH]c4ccccc34)NC2=O)cc1 (stereo not given),63,.,.,61,.,/
Cc1noc(C)c1S(=O)(=O)N1CCCC(C(=O)NCc2ccccc2Cl)C1 (stereo not given),/,.,/,/,/,/
CCOc1ccc(N2C(=O)CC(N(CCc3ccc(S(N)(=O)=O)cc3)C(C)=O)C2=O)cc1 (stereo not given),.,.,.,.,.,/
COc1cc(/C=N/NC(=O)c2ccoc2C)cc(OC)c1O,.,.,.,57,.,.
Cc1cc(NC(=O)CSc2nc3c(cc2C#N)CCC3)no1,/,.,/,/,/,/
CCOc1cc(C2c3c(oc4ccccc4c3=O)C(=O)N2c2nccs2)ccc1O (stereo not given),56,.,.,.,.,/
O=C(Nc1ccc(Cl)cc1)c1ccc2c(=O)n3c(nc2c1)CCCCC3,/,.,/,/,/,/
COCC(C)(C)COS(N)(=O)=O,/,.,/,/,/,/
Cc1ccc([N+](=O)[O-])cc1NC(=O)c1c(-c2ccccc2)noc1C,/,.,/,/,/,/
Cc1ccc(S(=O)(=O)CC(=O)Nc2ncc([N+](=O)[O-])s2)cc1,/,.,/,/,/,/
CCOc1ccc(C(=O)Nc2cccc(-c3nc4cccnc4o3)c2)cc1Cl,50.9,.,.,.,.,.
COc1cc(C=C(c2nc3ccccc3s2)c2nc3ccccc3s2)ccc1O,.,43,.,.,.,.
C/C(=N\Nc1nc2ccccc2s1)c1cccs1,.,.,.,.,.,.
Cc1ccc(CNC(=O)COc2ccc(S(=O)(=O)N3CCCC3)cc2)cc1,/,.,/,/,/,/
CN(C)CCCNCC(=O)Nc1ccccc1N1CCOCC1,62,.,.,.,.,.
CCOc1cccc2cc(C(=O)NCc3ccc(Cl)cc3)c(=N)oc12,/,.,/,/,/,/
C/C=C\C=C/C(=O)Nc1cccc(C2=NOC3(C2)C[C@@H](C(N)=O)N(C(=O)c2ccccc2)C3)c1 (stereo not given in full),.,.,.,75,.,/
O=C(CSCc1ccccc1)Nc1cccc(C(=O)Nc2ccccc2C(=O)O)c1,.,.,.,.,.,.
Cc1nc(-c2ccccc2)sc1C(=O)CSc1ccc(Cl)cc1,.,.,.,64.2,.,.
Cc1cc(C)n(C(C)CNS(=O)(=O)c2ccc(C)c(C)c2)n1 (stereo not given),/,.,/,/,/,/
CS(=O)(=O)NN1C(=O)c2ccccc2NC1c1ccccc1 (stereo not given),.,.,.,.,.,43
O=C(COc1ccc2ccccc2c1)Nc1cccc2c1C(=O)NC2=O,60,.,.,.,.,.
Nc1cc2sc(-c3ccc(C(=O)O)cc3)nc2cc1Cl,.,.,.,.,.,.
SMILES,Mcl1 Bid PPI,MCL1 BIM primary,zVAD death inh,Mcl1-Noxa inh,TNF necrop inh,Mcl-1 Bim block
Cn1cc(/C=C(\C#N)C(=O)Nc2cccc([N+](=O)[O-])c2)c2ccccc21,51.9,.,.,.,.,.
N#C/C=C1/NC(=O)c2ccccc2S1,65,.,.,.,.,.
O=[N+]([O-])c1nn(-c2ccc3c(c2)OCCO3)n(O)c1=NCc1ccc(F)cc1,.,.,.,.,.,.
COc1cc(/C=C2\CCCc3c2nc2ccccc2c3C(=O)O)cc(OC)c1O,.,.,.,.,.,/
Cc1nc(NC(=O)CC(C)C)sc1-c1csc(Nc2ccc(Cl)cc2)n1,.,.,.,.,.,64
Cc1ccc(NC(=O)CC2S/C(=N/N=C/c3c[nH]c4ccccc34)NC2=O)cc1 (stereo not given),57,.,.,.,.,.
O=C(Cn1cc(SCc2ccc(Cl)cc2)c2ccccc21)N1CCOCC1,52,.,.,.,.,.
CC1(C)CC(=O)C(N=Nc2cc(Cl)c(Cl)c(Cl)c2)=C(O)C1,.,.,.,.,.,42
CC(C)Oc1ccc(OCCCN2CCCCCC2)cc1,54,.,.,.,.,.

# Assay outcomes as filed in PubChem BioAssay.
